This is an account of results in PubChem BioAssay (NCATS).

For one test, the system named is NIH3T3. Put plainly: qHTS assay to identify novel small-molecules to repurpose for Merkel cell carcinoma treatment (AID 1296009). Note: nearly all actives have a fitted effect of over 60% in size. Note: potency is the fitted concentration of half-maximal effect. As to conditions: MCC and control cell lines, CellTiter-Glo viability, 72 h; at 44.8 µM (top of the series) unless noted. The method in brief:
(§1)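 Cells were treated for 72 hr at 37 degree celsius with compounds in 8- or 11-point dose response. Viability was read by CellTiter-Glo luminescence, normalized to no-cell (cytotoxicity) and DMSO controls.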
In general terms: qHTS replaces the single test concentration by a dilution series.

Another test has as its system WaGa. Described as above. Particulars: MCC and control cell lines, CellTiter-Glo viability, 72 h; series mostly up to 46 µM. In a few lines:
as §1
A general note: ATP-based viability assays read luminescence as a measure of living cells.

The next test concerns CAOV3. Put plainly: Primary qHTS to identify gynecologic anti-cancer compounds using libraries of approved drugs and bioactive compounds (AID 1345084). Note: % is set by controls: 0 for no effect and ±100 for the full control effect; nearly all actives have a fitted effect of over 55% in size. As to conditions: Gynecologic cancer cell panel viability, ATPlite luminescence, 48 h; series mostly up to 57.5 µM. In a few lines: (§2)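 Cell viability after 48 h drug treatment, ATPlite luminescence readout; five doses.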
The test system of another test is CASKI. Described as above. As to conditions: Gynecologic cancer cell panel viability, ATPlite luminescence, 48 h; series mostly up to 57.5 µM. In a few lines:
as §2

A further test concerns Es-2. The description is as above. As to conditions: Gynecologic cancer cell panel viability, ATPlite luminescence, 48 h; series mostly up to 57.5 µM. In a few lines:
as §2

A further test deals with HeLa. Described as above. Particulars: Gynecologic cancer cell panel viability, ATPlite luminescence, 48 h; series mostly up to 57.5 µM. In a few lines:
as §2

The test system of another test is Hek293T. The test is described as above. Particulars: Gynecologic cancer cell panel viability, ATPlite luminescence, 48 h, control line for the selectivity index; series mostly up to 57.5 µM. The method in brief: as §2
Another test relates to JEG-3. Described as above. Particulars: Gynecologic cancer cell panel viability, ATPlite luminescence, 48 h; series mostly up to 57.5 µM. The method in brief: as §2
The test system of another test is OV90. The description is as above. As to conditions: Gynecologic cancer cell panel viability, ATPlite luminescence, 48 h; series mostly up to 57.5 µM. In a few lines: as §2
For another test, the system named is PA-1. Described as above. As to conditions: Gynecologic cancer cell panel viability, ATPlite luminescence, 48 h; series mostly up to 57.5 µM. The method in brief:
as §2

The next test has as its system Tov-21-G. The test is described as above. Particulars: Gynecologic cancer cell panel viability, ATPlite luminescence, 48 h; series mostly up to 57.5 µM. In a few lines: as §2
For a further test, the system named is Tov112D. The description is as above. Particulars: Gynecologic cancer cell panel viability, ATPlite luminescence, 48 h; series mostly up to 57.5 µM. In a few lines: as §2
Another test has as its system UISO. Put plainly: qHTS assay to identify novel small-molecules to repurpose for Merkel cell carcinoma treatment (AID 1296009). Note: nearly all actives have a fitted effect of over 60% in size. Note: potency is the fitted concentration of half-maximal effect. As to conditions: MCC and control cell lines, CellTiter-Glo viability, 72 h; series mostly up to 46 µM. In a few lines:
as §1

In another test the test system is C33A. Put plainly: Primary qHTS to identify gynecologic anti-cancer compounds using libraries of approved drugs and bioactive compounds (AID 1345084). Note: % is set by controls: 0 for no effect and ±100 for the full control effect; nearly all actives have a fitted effect of over 55% in size. Particulars: Gynecologic cancer cell panel viability, ATPlite luminescence, 48 h; series mostly up to 57.5 µM. The method in brief:
as §2

The next test concerns SKOV3. The description is as above. Particulars: Gynecologic cancer cell panel viability, ATPlite luminescence, 48 h; series mostly up to 57.5 µM. In a few lines: as §2
Test [1] is described as follows: Drug repurposing screens with cells derived from glioblastoma tumor samples (AID 1345199). For activity, negative = cell killing: % is set by controls: 0 for no effect and ±100 for the full control effect. Note: nearly all actives have a fitted effect of over 40% in size. Note: potency is the fitted concentration of half-maximal effect. As to conditions: GBM patient neurospheres viability, ATP luminescence, 48 h. In a few lines:
(§3)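 Four patient lines of CD133+ GBM neurospheres were screened at several concentrations; hits were retested in those lines plus three slower-growing GBM lines, using 48-hour treatment and ATP-based viability.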

The test system of a further test is astro. The test is described as above. Particulars: viability, ATP luminescence, 48 h; series mostly up to 45.9 µM. The method in brief:
as §3

For test [2], the target named is Nuclear receptor subfamily 1 group I member 2 (Rattus norvegicus) (UniProt Q9R1A7). Put plainly: qHTS assay for small molecule activators of the rat pregnane X receptor (rPXR) signaling pathway (AID 651751; call rule not given here; note: 0% is about no effect). Particulars: rPXR reporter cells, luciferase (One-Glo), 24 h.
Setting [3] is: at 45.9 µM (top of the series), tumour line B.
The mark [4] stands for this setting: at 45.9 µM (top of the series), tumour line D.
Where [5] appears, read: at 46 µM (top of the series), tumour line A.
Setting [6] is: at 46.1 µM (top of the series), tumour line C.

Values joined by “and” are separate entries in the source; they are usually repeats but may differ in a detail not shown here. Equal values may be shown once. Results filed as inconclusive are left out. A structure can be active in one record and inactive in another. Active and inactive are the calls of the source. Unless noted, calls come from the whole dose curve; as a rule, active = well fitted curve in the direction sought with a large enough effect; inconclusive = small, poorly fitted or top-dose-only effect, or another doubt; inactive = no such curve, though single readings can be large; an effect the other way counts as inactive or inconclusive.

Sequence of Nuclear receptor subfamily 1 group I member 2 (Rattus norvegicus) (Q9R1A7 whole entry, looked up): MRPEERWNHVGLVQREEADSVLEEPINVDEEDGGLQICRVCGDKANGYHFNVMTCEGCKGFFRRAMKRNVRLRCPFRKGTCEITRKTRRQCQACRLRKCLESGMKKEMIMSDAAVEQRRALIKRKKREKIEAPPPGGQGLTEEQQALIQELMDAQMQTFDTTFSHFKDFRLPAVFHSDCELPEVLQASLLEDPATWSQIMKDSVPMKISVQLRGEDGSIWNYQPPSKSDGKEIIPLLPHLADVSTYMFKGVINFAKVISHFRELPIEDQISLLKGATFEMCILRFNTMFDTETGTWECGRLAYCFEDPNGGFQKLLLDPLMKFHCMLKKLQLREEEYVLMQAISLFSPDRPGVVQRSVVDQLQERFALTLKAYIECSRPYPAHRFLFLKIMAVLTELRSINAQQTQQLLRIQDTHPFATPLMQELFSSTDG

Take `CCOc1cc(C(=O)Nc2ccc(Cl)c(-c3nc4ccccc4[nH]3)c2)cc(OCC)c1OCC`: the outcome with NIH3T3 was inactive. Besides, the Potency entry in the test with WaGa, with CAOV3, in the test on CASKI, with Es-2, with HeLa and with Hek293T was “inactive” each time. Besides, the Potency result in the test with JEG-3, in the test with OV90, with PA-1, with Tov-21-G and with Tov112D was “inactive” each time.
As for `N=c1nc(N2CCCCC2)cc(N)n1O`, in the test with NIH3T3, the compound was called inactive. Also, the Potency entry in the test with UISO, with WaGa, with C33A, with CAOV3, in the test with Es-2 and in the test with HeLa was “inactive” in each case. For the same compound, the Potency entry in the test with Hek293T, with JEG-3, in the test with OV90, in the test on PA-1, in the test on SKOV3 and in the test on Tov-21-G was “inactive” in each case. The Potency entry in the test with Tov112D and with astro was “inactive” in each case. In addition, the activity, negative = cell killing in test [1] (setting [3]) is -6.91% (inactive); in [1] (setting [4]), -11% (inactive); in [1] (setting [5]), -16.6% (inactive).
For the compound `O=C(C1CC1)N1CC[C@@H](Cn2c(-c3ccc(-c4ccc5occc5c4)cc3)nc3cnccc32)C1`, the Potency entry in the test on UISO and in the test on WaGa was “inactive” each time.
Regarding `CS(=O)(=O)Oc1ccc2c(NC(N)=O)c(C(=O)c3ccc(Cl)cc3Cl)oc2c1`, the Potency entry with UISO was “inactive”. Besides, in the test with WaGa, the Potency was 0.833 µM (active).
Regarding `CN(C)C(=O)c1ccc(S(=O)(=O)c2ccc(NC(=O)[C@@](C)(O)C(F)(F)F)c(Cl)c2)cc1`, the compound was called inactive with NIH3T3. Also, the Potency result with C33A, with CAOV3, in the test on CASKI, in the test with Es-2, with HeLa and in the test on Hek293T was “inactive” in each case. Moreover, the Potency entry in the test on JEG-3, in the test on PA-1, in the test with Tov-21-G and with Tov112D was “inactive” throughout.
Turning to `COc1cc(Oc2ccnc3cc(OC)c(OC)cc23)ccc1NC(=O)NC(C)c1nccs1` (configuration not stated), in the test with NIH3T3, the compound was called inactive. The Potency entry in the test with WaGa, with C33A, in the test on CAOV3, with CASKI, in the test on Es-2 and in the test on HeLa was “inactive” throughout. Besides, the Potency entry with Hek293T, with JEG-3, in the test with OV90, in the test with PA-1, in the test with SKOV3 and with Tov-21-G was “inactive” throughout. The Potency entry with Tov112D was “inactive”.
Turning to `COc1cc2c(cc1OC)CN(CCc1ccc(NC(=O)c3cccc4c(=O)c5cccc(OC)c5[nH]c34)cc1)CC2`, the compound was called inactive in the test with NIH3T3. Further, the Potency result in the test with C33A, in the test on CAOV3, in the test with CASKI, in the test with Es-2, in the test with HeLa and in the test with Hek293T was “inactive” throughout. Also, the Potency result in the test with JEG-3, with OV90, in the test on PA-1, in the test with SKOV3, with Tov-21-G and in the test with Tov112D was “inactive” throughout.
As for `Nc1ncnc2nc(-c3ccc(N4CCOCC4)nc3)cc(-c3cccc(Br)c3)c12`, the Potency result in the test with UISO and in the test on WaGa was “inactive” throughout.
Regarding `Cc1n[nH]c(C)c1Cc1sc2c(c1C(=O)N1C[C@H](O)CO1)c(=O)n(C)c(=O)n2CC(C)C`, the Potency result in the test with UISO, in the test with WaGa, in the test on C33A, with CAOV3, in the test with CASKI and in the test on Es-2 was “inactive” throughout. The Potency result in the test with HeLa, with Hek293T, with JEG-3, in the test with OV90, in the test on PA-1 and in the test with SKOV3 was “inactive” in each case. For the same compound, the Potency result in the test on Tov-21-G and in the test on Tov112D was “inactive” throughout.
For the compound `COc1ccc2nc(S(=O)Cc3ncc(C)c(OC)c3C)[nH]c2c1` (configuration not stated), the Potency result with UISO, with WaGa, with C33A, in the test on CAOV3, in the test with CASKI and with Es-2 was “inactive” throughout. Besides, the Potency result in the test on HeLa, with Hek293T, in the test with JEG-3, in the test with OV90, in the test with PA-1 and in the test on SKOV3 was “inactive” in each case. Also, the Potency result in the test with Tov-21-G, in the test with Tov112D and with astro was “inactive” throughout. Besides, the activity, negative = cell killing in [1] (setting [3]) was -19.3% (inactive). For the same compound, the max response in test [2] was 14.6% (inactive).
Consider `CN(C(=O)c1ccc(F)cc1C(F)(F)F)C1CCN(c2nnc(-c3ccnn3C)c3ccccc23)CC1`, for which the Potency entry in the test on UISO, in the test with WaGa, with C33A, in the test with CAOV3, in the test on CASKI and in the test on Es-2 was “inactive” throughout. In addition, the Potency result in the test with HeLa, in the test with Hek293T, in the test on JEG-3, in the test on OV90, with PA-1 and in the test with SKOV3 was “inactive” throughout. The Potency entry in the test with Tov-21-G and with Tov112D was “inactive” in each case.
As to `O=C(O)[C@@H](c1ccc(OCc2ccc3ccccc3n2)cc1)C1CCCC1`, the Potency result in the test with UISO and in the test with WaGa was “inactive” in each case.
In the case of `COc1ccc(-c2c(-c3ccc(O)cc3O)n[nH]c2C)cc1`, the Potency result with UISO and with WaGa was “inactive” each time.
Consider `CCC(C)N(C)C(=O)c1cc2ccccc2c(-c2ccccc2Cl)n1` (configuration not stated), for which the Potency entry in the test with UISO and with WaGa was “inactive” in each case.
Consider `OCCn1cc(-c2cnc3nnn(Cc4ccc5ncccc5c4)c3n2)cn1`, for which the Potency result in the test with UISO, in the test with WaGa, in the test with C33A, in the test on CAOV3, in the test with CASKI and in the test with Es-2 was “inactive” throughout. Also, the Potency result with HeLa, in the test with Hek293T, with JEG-3, with OV90, in the test on PA-1 and in the test on SKOV3 was “inactive” each time. Further, the Potency result with Tov-21-G and in the test with Tov112D was “inactive” in each case.
For `c1ccc([C@H]2CN3CCSC3=N2)cc1`, the Potency result in the test with UISO, with WaGa, in the test on C33A, in the test on CAOV3, with CASKI and with Es-2 was “inactive” throughout. Moreover, the Potency entry in the test with HeLa, in the test with Hek293T, with JEG-3, in the test with OV90, in the test on PA-1 and in the test with SKOV3 was “inactive” in each case. For the same compound, the Potency result in the test with Tov-21-G, with Tov112D and with astro was “inactive” throughout. The activity, negative = cell killing in test [1] (setting [3]) was -5.9% (inactive); in test [1] (setting [4]), -15.5% (inactive); in test [1] (setting [6]), -7.79% (inactive). For the same compound, the Potency in test [1] (tumour line A) was 15.8 µM (active).
For the compound `Cc1cn[nH]c1`, the Potency entry is “inactive and 2.96 µM (active)” with UISO; “inactive and 1.87 µM (active)” with WaGa. The Potency result with C33A, in the test on CAOV3, with CASKI, with Es-2, with HeLa and in the test with Hek293T was “inactive” throughout. The Potency entry in the test on JEG-3, in the test with OV90, in the test with PA-1, in the test with SKOV3, in the test on Tov-21-G and with Tov112D was “inactive” in each case. The Potency result in the test on astro is “inactive”. Moreover, the activity, negative = cell killing is 0.573% (inactive) in test [1] (setting [3]), -5.07% (inactive) in [1] (setting [4]), -17.3% (inactive) in test [1] (setting [5]) and -3.17% (inactive) in [1] (setting [6]).
For the compound `CCCc1nn(C)c2c(=O)[nH]c(-c3cc(S(=O)(=O)N4CCN(C)CC4)ccc3OCC)nc12`, the Potency result with UISO, with WaGa, with C33A, with CAOV3, with CASKI and in the test on Es-2 was “inactive” throughout. Further, the Potency result in the test with HeLa, with Hek293T, in the test with JEG-3, in the test on OV90, in the test on PA-1 and with SKOV3 was “inactive” throughout. Moreover, the Potency entry in the test with Tov-21-G, in the test on Tov112D and with astro was “inactive” throughout.
